What all share (assay): NCI-60 one-dose screen, 48 h (100 = growth as untreated, 0 = no growth, -100 = all killed)
What all share (conditions): 10 µM unless noted

Test [1] concerns HT29 colon.
In test [2] the test system is SNB-75 CNS.
Test [3] relates to SNB-19 CNS.
Test [4] deals with U251 CNS.
Test [5] has as its system PC-3 prostate.
Test [6] has as its system SK-MEL-5 melanoma.
Test [7] has as its system UACC-62 melanoma.
For test [8], the system named is LOX IMVI melanoma.
The subject of test [9] is SK-MEL-28 melanoma.
Test [10] concerns SK-MEL-2 melanoma.
Test [11] deals with EKVX NSCLC.
In test [12] the test system is SN12C renal.
The test system of test [13] is UO-31 renal.
Test [14] has as its system TK-10 renal.
Test [15] deals with ACHN renal.
The test system of test [16] is CAKI-1 renal.
The subject of test [17] is A498 renal.
Test [18] deals with CCRF-CEM leukemia.
The subject of test [19] is MOLT-4 leukemia.
For test [20], the system named is HCT-15 colon.

Molecules are shown by their SMILES. “And” between values parts separate entries of the source, which are not always exact repeats. Equal entries are not always repeated. About 83,000 compounds went through this panel and 20% of them were active in at least one assay; those are over-represented in the sample as a whole.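 Each cell line was grown in a 96-well plate and treated with one concentration of compound for 48 hours. Values below 10 were considered active.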 The source made the active and inactive calls.

`O=C(CC1(O)C(=O)Nc2c(Cl)ccc(Cl)c21)c1ccc(Cl)cc1Cl` (stereo not given): the growth is 90.3% (inactive) in test [1]; 70.1% (inactive) in test [2]; 107% (inactive) in test [3]; 96.4% (inactive) in test [4]; 81% (inactive) in [5]; 100% (inactive) in test [6]. Besides, the growth was 97.8% (inactive) in [7]; 100% (inactive) in [8]; 109% (inactive) in test [9]; 98.9% (inactive) in test [10]; 85.2% (inactive) in test [11]; 104% (inactive) in test [12]. Moreover, the growth in test [13] was 86.2% (inactive); in test [14], 105% (inactive); in test [15], 107% (inactive); in [16], 93.8% (inactive); in test [17] it was 79.7% (inactive); in test [18], 112% (inactive).

With `CN(C)c1ccc(C(=C2C=CC(=[N+](C)C)C=C2)c2ccc(N(C)C)cc2)cc1` (tested in a mixture with another compound), the growth in [1] is -87.3% (active); in [2], -97.3% (active); in test [3], -99.1% (active); in [4], -95.8% (active); in test [5], -38% (active); in [6] it was -99.3% (active). In addition, the growth was -64.4% (active) in test [7]; -89.2% (active) in test [8]; -87% (active) in test [9]; -66.9% (active) in test [10]; -35.6% (active) in [11]; -48.3% (active) in test [12]. For the same compound, the growth in [13] is -80.8% (active); in [14] it was -79.2% (active); in [15], -98.6% (active); in test [16] it was -43.7% (active); in [19], -23.7% (active).

For the compound `CCCCCCCCCCCCCCCCCCOP(=O)([O-])OC1CC[N+](C)(C)CC1`, the growth in test [20] is -50% (active) and -67.9% (active); in [2], 10.6% (inactive) and -41.7% (active); in test [3] it was -29.2% (active) and -65.1% (active); in [4], -35.1% (active) and -68.1% (active); in test [5] it was -50.8% (active) and -75.1% (active); in test [6], 38.7% (inactive) and 20% (inactive). For the same compound, the growth in test [7] was 25.3% (inactive) and 37.2% (inactive); in test [8], 11.4% (inactive) and -3.66% (active); in [9], 57.3% (inactive); in test [10] it was -14.6% (active); in [11], 36.3% (inactive) and 41.5% (inactive); in test [12] it was 19.9% (inactive) and 24.9% (inactive). The growth in test [13] was -5.55% (active) and -40.1% (active); in test [14], -79.1% (active) and -93.8% (active); in test [15], 28.6% (inactive) and 23.9% (inactive); in test [16], -9.45% (active) and -42.7% (active); in [17], -21.6% (active) and -25.3% (active); in test [18], -2.22% (active) and -53% (active).

With `CC(=O)C(=Cc1ccc(C=C(C(C)=O)C(C)=O)cc1)C(C)=O`, the growth is -32.7% (active) in test [20]; 73.1% (inactive) in test [2]; -23.7% (active) in [4]; 2.43% (active) in test [5]; 72.8% (inactive) in [6]; -41.6% (active) in test [7]. For the same compound, the growth in test [8] was -97.8% (active); in test [9] it was -34.8% (active); in test [10] it was 70.8% (inactive); in [11], 94.2% (inactive); in test [12], 17.4% (inactive); in test [13] it was -12.2% (active). In addition, the growth in test [14] was 5.12% (active); in test [15], -33.5% (active); in test [16], -50.7% (active); in test [17] it was 94.1% (inactive); in test [18], -5.86% (active); in test [19], 6.74% (active).

Take `O=C(Nc1ccccc1)c1cc(Cl)ccc1O`: the growth in test [20] is 64.1% (inactive); in test [2], 64% (inactive); in test [4] it was 59.1% (inactive); in [5], 66.5% (inactive); in test [7] it was 34.1% (inactive); in [8] it was 79.8% (inactive). The growth in test [9] was 55.7% (inactive); in test [10], -6.3% (active); in [11] it was 88.2% (inactive); in [13] it was 49.7% (inactive); in test [14], 53.5% (inactive); in test [15], 57.3% (inactive). For the same compound, the growth in test [16] was 49.6% (inactive); in test [17] it was -4.6% (active); in test [18] it was 68% (inactive); in test [19], 77.2% (inactive).

As for `Cc1cc(C(C)(CC(C)C)c2ccc(O)c(C)c2)ccc1O`, the growth is 98.7% (inactive) in [1]; 75.8% (inactive) in [2]; 109% (inactive) in test [3]; 94.3% (inactive) in test [4]; 71.1% (inactive) in test [7]; 97% (inactive) in test [8]. Also, the growth in test [10] was 104% (inactive); in [11], 89.5% (inactive); in [12], 85.6% (inactive); in test [13], 84.6% (inactive); in [14] it was 141% (inactive); in test [15], 83.3% (inactive). Moreover, the growth in test [16] was 73.3% (inactive); in [17] it was 101% (inactive); in test [18] it was 92% (inactive); in test [19], 80.8% (inactive).

Take `O=C1C2=C(Nc3cc([N+](=O)[O-])ccc3N2)OC1c1c2ccccc2cc2ccccc12` (stereo not given): the growth was 51.4% (inactive) in [1]; 52.4% (inactive) in test [2]; 31.4% (inactive) in test [4]; 20.5% (inactive) in test [5]; 56.7% (inactive) in [6]; 44.6% (inactive) in test [7]. Besides, the growth was 38.1% (inactive) in test [8]; 87.4% (inactive) in [10]; 43.6% (inactive) in test [11]; 30.6% (inactive) in test [12]; 28.3% (inactive) in test [13]; 73.5% (inactive) in test [14]. The growth in test [15] was 51.4% (inactive); in test [16] it was 53.1% (inactive); in test [17], 104% (inactive); in [18], 9.72% (active); in [19], 8.22% (active).
